Screening results: PubChem, National Center for Advancing Translational Sciences (NCATS)
PI5P4K alpha inh – inhibitors of human PI5P4K alpha; PI5P4Kalpha enzyme, ADP-Glo luminescence, 60 min; stronger effect = lower value; max response, %; 330,000 tested, 1.2% active; AID 652105; active means max response of -50% or lower; inconclusive means between -30% and -50%; inactive means -30% or higher; further: value at the top dose of about 77 µM
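Luminescence from ADP-Glo served as readout of PI5P4Kalpha activity in a qHTS format. Reaction: enzyme, substrate, compound, ATP at 5 microM final, 60 min at RT.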
BAZ2B block – BAZ2B (human) inhibition; 360,000 tested, 4.4% active; Q9UIF8; AID 504333; AlphaScreen BAZ2B-H3K14Ac peptide displacement; Potency, µM (titrated, usually from 114 µM), most hits filed as inhibitors; further: nearly all actives have a fitted effect of over 60% in size
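BAZ2B 50 nM plus b-H3(5-23)K14Ac 50 nM, PBS pH 7.4/0.01% Tween-20, 30 min RT; compound added (max 110 uM), 30 min RT; streptavidin donor/Ni-chelate acceptor beads 10 ug/mL final, 20 min dark; AlphaScreen read.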
JMJD2A Tudor inh – JMJD2A Tudor domain (human) inhibition. AlphaScreen JMJD2A-Tudor / H3K4me3 peptide binding. Potency, µM (series often up to 114 µM), usual class: inhibitors. 390,000 tested, 4.4% active. AID 504339; further: nearly all actives have a fitted effect of over 50% in size
HP1b binding inh – inhibitors of HP1-beta chromodomain binding to methylated histone tails | P83916 | AlphaScreen HP1-beta / biotin-H3K9me3 peptide binding | Potency, µM (highest dose often 114 µM), actives largely listed as inhibitors | 390,000 tested, 0.56% active; further: nearly all actives have a fitted effect of over 70% in size
Target sequence (P83916 whole entry, looked up): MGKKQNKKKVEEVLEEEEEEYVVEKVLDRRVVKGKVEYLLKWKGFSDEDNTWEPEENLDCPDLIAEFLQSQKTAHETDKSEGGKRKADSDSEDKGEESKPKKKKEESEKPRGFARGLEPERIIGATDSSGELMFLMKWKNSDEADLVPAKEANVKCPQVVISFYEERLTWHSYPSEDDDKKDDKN
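AlphaScreen: HP1-beta (50 nM) preformed 30 min with biotin-H3(1-18)K9me3 peptide (50 nM) in PBS pH 7.4, 0.01% Tween-20. Compound added for 30 min at RT, then streptavidin donor/nickel chelate acceptor beads (10 ug/mL) for 30 min.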
PLK1 PBD block – PLK1 (human) polo-box domain binding inhibition; Plk1 PBD binding of FITC phosphopeptide, fluorescence polarization; 360,000 tested, 2.8% active; Potency, µM, usual class: inhibitors; P53350; further: series mostly up to about 57 µM; nearly all actives have a fitted effect of over 65% in size
G9a block – G9a (human) methyltransferase inhibition | Potency, µM (doses to about 102 µM), most hits filed as inhibitors | G9a H3K9 monomethylation, AlphaScreen, 2 h | AID 504332 | Q96KQ7 | 350,000 tested, 8.8% active; further: nearly all actives have a fitted effect of over 75% in size
Target sequence (Q96KQ7 913-1193 limits assumed): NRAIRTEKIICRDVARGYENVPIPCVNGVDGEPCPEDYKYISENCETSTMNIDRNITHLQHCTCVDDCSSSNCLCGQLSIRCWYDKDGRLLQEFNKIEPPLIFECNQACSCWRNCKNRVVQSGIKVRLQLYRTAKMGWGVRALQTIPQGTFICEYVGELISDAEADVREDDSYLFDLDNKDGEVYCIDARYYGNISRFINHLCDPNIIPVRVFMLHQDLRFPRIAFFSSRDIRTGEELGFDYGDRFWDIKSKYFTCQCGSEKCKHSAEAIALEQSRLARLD
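Readings reflect AlphaScreen signal from monomethyl-H3K9 antibody detection. HMT at 20 nM; substrate b-H3K9 500 nM; cofactor SAM 20 uM; 2 h RT reaction; compounds tested as titrations in qHTS with 15 min preincubation.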
Each line names hits and unclear results; the compound was inactive in the other large screens; ! = repeats disagree. Rows were chosen to be rich in hits. Some 12% of all compounds tested hit in one or more screens of this group. Unless noted, the call rests on the fitted dose curve; in most records, active means well fitted curve in the direction sought with a large enough effect; inconclusive means small, poorly fitted or top-dose-only effect, or another doubt; inactive means no such curve, though single readings can be large; an effect the other way counts as inactive or inconclusive.

Cc1cc(Cl)cc(Cl)c1OCCN1CCCC1	JMJD2A Tudor inh 50µM, HP1b binding inh inconclusive, G9a block 50µM
Cc1ccc(OCC(=O)N/N=C\c2ccc(-c3cccc(C(=O)O)c3)o2)c(C)c1	BAZ2B block inconclusive, G9a block 35µM
COc1ccc(CCNC(=O)c2cc3c(=O)[nH]c4ccc(C)cc4c3s2)cc1OC	none (no result: PI5P4K alpha inh, PLK1 PBD block)
Cc1ccc(C(=O)NNC(=O)/C=C\C(=O)O)cc1	BAZ2B block inconclusive, G9a block 50µM
CCc1ccc(S(=O)(=O)Nc2cccc(-c3ccc(N4CCCCC4)nn3)c2)s1	BAZ2B block inconclusive (no result: PI5P4K alpha inh, PLK1 PBD block)
Cc1cc(C)cc(-n2c(C)cc(C(=O)C(=O)Nc3nnc(C)s3)c2C)c1	none (no result: PI5P4K alpha inh, PLK1 PBD block)
CCOC1=C2CN(S(=O)(=O)c3ccc(C)cc3)C(c3cccc(Cl)c3)CC2NC(c2ccccc2)C1 (stereo not drawn)	none (no result: BAZ2B block, JMJD2A Tudor inh, HP1b binding inh, G9a block)
CCc1ccc(Nc2n[n+](C)c(-c3ccncc3)s2)cc1	PI5P4K alpha inh inconclusive, BAZ2B block 56µM, JMJD2A Tudor inh 56µM, PLK1 PBD block inconclusive (no result: G9a block)
CN(C)c1ccc(S(=O)(=O)N2CCCCC2)cc1NC(=O)CN1C(=O)NC(C)(c2ccccc2)C1=O (stereo not drawn)	G9a block inconclusive
C#CCOCCOCCOCCNc1nc(N2CCN(C(=O)C([C@@H](C)O)n3cc([C@@H](N)CCCCN)nn3)CC2)nc(N2CCN(C(=O)[C@H](CCCCN)n3cc([C@@H](N)[C@H](C)CC)nn3)CC2)n1 (stereo partly drawn)	JMJD2A Tudor inh inconclusive (no result: BAZ2B block, G9a block)
Cc1cccc(NC(=O)c2ncn3c2C(=O)N(C)CC3)c1	none (no result: BAZ2B block, JMJD2A Tudor inh, HP1b binding inh, G9a block)
Cc1[nH]n(-c2ccccc2)c(=O)c1/C=N/n1c(C)nc2ccccc2c1=O	G9a block 3.16µM
COCCOC(=O)/C(=C/c1ccc(OC(=O)c2ccccc2)cc1)C(C)=O	PLK1 PBD block 21µM, G9a block 50µM
CC1CN(S(=O)(=O)c2cccc(C(=O)NCCC3=CCCCC3)c2)CC(C)O1 (stereo not drawn)	none
O=C(CSc1ccc(-c2cccnc2)nn1)N1CCCc2ccccc21	none (no result: PI5P4K alpha inh, JMJD2A Tudor inh, HP1b binding inh, PLK1 PBD block)
CCCC(C)NS(=O)(=O)c1ccccc1 (stereo not drawn)	none (no result: PI5P4K alpha inh)
COc1ccc(-n2c3c(cc(C(=O)NCC(=O)c4ccccc4)c2=O)C(=O)CC(C)(C)C3)cc1	none (no result: G9a block)
CC(=O)Nc1ccc(-c2sc(Nc3cccc4ccccc34)n[n+]2-c2ccccc2)cc1	BAZ2B block inconclusive, G9a block 45µM
Cc1ccc(S(=O)(=O)Nc2ccc(C(=O)N3CCN(c4ccccc4O)CC3)cc2)cc1[N+](=O)[O-]	PI5P4K alpha inh inconclusive, JMJD2A Tudor inh inconclusive, PLK1 PBD block inconclusive
Cc1ccc(C)c(NC(=O)c2cnc(N3CCCC3)nc2C)c1	none (no result: PI5P4K alpha inh, PLK1 PBD block)
COc1ccc(S(=O)(=O)Nc2c(C(=O)O)[nH]c3ccccc23)cc1	G9a block 44.7µM
CNc1ccc(S(=O)(=O)NCC(=O)NCCCc2ccccc2)cc1[N+](=O)[O-]	BAZ2B block 50.1µM, JMJD2A Tudor inh inconclusive, PLK1 PBD block 5.97µM, G9a block 39.8µM
Cc1cc(C(=O)COc2cccnc2[N+](=O)[O-])c(C)n1-c1ccccc1	BAZ2B block inconclusive, G9a block inconclusive
CCCCNC(=O)c1sc2ncnc(N3CCc4ccccc4C3)c2c1C	PLK1 PBD block 27µM (no result: PI5P4K alpha inh)
Cc1ccc(OCC(=O)N/N=C/C=C/c2ccco2)c(Br)c1	PI5P4K alpha inh inconclusive, JMJD2A Tudor inh inconclusive, G9a block 44.7µM
Cc1ccc(S(=O)(=O)Nc2cccc(-c3ccc(N4CCCCC4)nn3)c2)s1	none (no result: PI5P4K alpha inh, PLK1 PBD block)
CSc1nc2ccc3nc(NC(=O)c4ccc(C)cc4)sc3c2s1	none
CN(C)c1ccc(CNS(=O)(=O)c2ccc3c(c2)NC(=O)CS3)cc1	BAZ2B block inconclusive, JMJD2A Tudor inh inconclusive, G9a block 50.1µM
CCC(=O)Oc1c(Sc2ccc(Cl)cc2)c(C)nn1-c1ccccc1	G9a block 2.8µM (no result: PI5P4K alpha inh, PLK1 PBD block)
CC1CC2C3CCC4=CC(=O)C=C[C@@]4(C)[C@]3(F)C(O)C[C@]2(C)[C@]1(O)C(=O)COP(=O)(O)O (stereo partly drawn)	none (no result: PI5P4K alpha inh, BAZ2B block, JMJD2A Tudor inh, HP1b binding inh, PLK1 PBD block)
O=C1C(=O)N(CCN2CCOCC2)C(c2ccncc2)/C1=C(/O)c1ccc2c(c1)OCO2 (stereo not drawn)	PLK1 PBD block inconclusive, G9a block inconclusive
CN1CCN(CCC(=O)N/N=C/c2ccccn2)CC1	BAZ2B block inconclusive, JMJD2A Tudor inh 7.94µM, G9a block 1.26µM
CCOC(=O)c1cc2c(N)c(C(=O)c3cc(C#N)c(SC)nc3C)sc2nc1C	G9a block 45µM (no result: PI5P4K alpha inh)
